# Reference: PubChem BioAssay
# Activity calls are given as the source filed them. Unless noted, no rule for the calls is given here.
# Key:
# [1] = tested on: Wnt5a (protein binding on small-molecule microarray); assay: Wnt5a binders on small-molecule microarray, primary screen, biophysical, 635/667 nm fluorescence (AID 1142); settings: 635 nm fluorescence, higher = more signal;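 also: fluorescence read at 667 nm with signal to noise per printed feature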
# [2] = cell viability in Huh7 cells, primary screen, cytotoxicity control for HCV replication inhibitor project, CellTiter-Glo luminescence, basal, 48 h (AID 1143); settings: Huh7 HCV replicon, higher = more signal, called active from +8 up or from −8 down;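 also: Huh7 hepatoma cells carrying a hepatitis C replication reporter with no stimulus; test concentration not given here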
# [3] = P. aeruginosa biofilm formation inhibitors, primary screen, PAO1 strain, BacTiter-Glo luminescence, LB-PBS (AID 1144); settings: 12 h, higher = more signal
# [4] = CREB reporter modulators without forskolin, primary screen, cell-based, PC12, CRE-LacZ reporter, unstimulated (AID 1145); settings: no forskolin, luminescence, 4.5 h, higher = more signal, called active from +8 up or from −8 down
# [5] = CREB reporter modulators under forskolin, primary screen, cell-based, PC12, CRE-LacZ reporter, forskolin-stimulated (AID 1146); settings: luminescence, 4.5 h, higher = more signal, called active from +8 up or from −8 down;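 also: PC12 cells with 6xCRE LacZ reporter stimulated by forskolin 10 µM; beta-galactosidase reporter signal reflecting CREB driven transcription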
# [6] = target: Streptavidin (Streptomyces avidinii) (UniProt P22629); assay: streptavidin binders on small-molecule microarray, primary screen, artefact control for SMM compound annotation, biophysical, 635/667 nm fluorescence (AID 1147); settings: streptavidin binding, higher = more signal;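 also: signal reflects streptavidin binding to arrayed compounds as a control protein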
# [7] = small-molecule binders of probe aInhba, primary screen, biochemical, small-molecule microarray, 635/667 nm fluorescence (AID 1148); settings: higher = more signal;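 also: score merges 667nm spot fluorescence with signal-to-noise for antibody binding to printed compounds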
# Torsin-1A (Homo sapiens) [8] = target: Torsin-1A (Homo sapiens) (UniProt O14656); assay: torsin A binders from cell lysate, primary screen, small-molecule microarray, wild-type, 635/667 nm (AID 1149); settings: COS7 hTOR1A-WT lysate, 635 nm fluorescence, higher = more signal
# Torsin-1A (Homo sapiens) [9] = target: Torsin-1A (Homo sapiens) (UniProt O14656); assay: small-molecule binders of mutant TOR1A in lysate, primary screen, cell lysate, small-molecule microarray, COS7 lysate, 635/667 nm fluorescence (AID 1150); settings: COS7 hTOR1A mutant lysate, 635 nm fluorescence, higher = more signal;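 also: score pools 667 nm emission and signal to noise measuring lysate protein binding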
# [10] = tested on: Sonic hedgehog protein (Shh); assay: small-molecule binders of Shh protein, primary screen, biochemical, small-molecule microarray, 635/667 nm fluorescence (AID 1151); settings: small-molecule microarray binding, 635 nm fluorescence; higher = more signal;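 also: Shh protein binding to compounds spotted on small-molecule microarray slides; score combines spot fluorescence intensity with signal-to-noise across triplicate slides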
# Streptavidin (Streptomyces avidinii), sequence (P22629 whole entry, looked up): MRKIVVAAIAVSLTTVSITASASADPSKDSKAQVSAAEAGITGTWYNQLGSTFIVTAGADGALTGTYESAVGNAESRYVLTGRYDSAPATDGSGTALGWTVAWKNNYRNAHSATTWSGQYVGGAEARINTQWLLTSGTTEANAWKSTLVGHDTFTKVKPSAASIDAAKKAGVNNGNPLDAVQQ
# Torsin-1A (Homo sapiens), sequence (O14656 whole entry, looked up): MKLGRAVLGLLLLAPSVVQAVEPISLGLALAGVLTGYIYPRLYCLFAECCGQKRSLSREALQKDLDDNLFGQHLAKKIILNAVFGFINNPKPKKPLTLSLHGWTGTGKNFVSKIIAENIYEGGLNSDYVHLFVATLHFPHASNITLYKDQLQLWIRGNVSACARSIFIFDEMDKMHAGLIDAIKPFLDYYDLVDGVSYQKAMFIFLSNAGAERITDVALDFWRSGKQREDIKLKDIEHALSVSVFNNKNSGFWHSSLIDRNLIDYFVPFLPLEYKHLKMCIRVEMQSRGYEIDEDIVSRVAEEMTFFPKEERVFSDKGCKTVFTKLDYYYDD
SMILES,composite z-score [1],z-score [2],z-score [3],z-score [4],z-score [5],composite z-score [6],composite z-score [7],composite z-score (Torsin-1A (Homo sapiens) [8]),composite z-score (Torsin-1A (Homo sapiens) [9]),composite z-score [10]
COc1ccc(CCNC(=O)[C@@]2(c3ccc([N+](=O)[O-])cc3)CC(=O)N(C3CCCCC3)[C@@H]2c2ccc(CO)cc2I)cc1,1.07,-4.72 (inactive),1.02 (inactive),0.441 (inactive),0.0398 (inactive),-0.0827,-0.0695,0.628,0.0294,0.575
C=CC[C@H](O)c1ccc(O)c(F)c1,-0.863,-0.48 (inactive),-0.955 (inactive),-0.0392 (inactive),-0.535 (inactive),-1.39,-0.0429,-3.98,-1.66,-1.11
COC(=O)C1=CC(CCCO)=CC(c2ccc(CN3CCCC3)cc2)N(C)C=C1C(=O)OC (stereo not given),0.408,0.209 (inactive),0.0505 (inactive),-0.464 (inactive),-0.0736 (inactive),0.532,0.0658,-1.01,-0.418,-0.284
[N-]=[N+]=NCc1ccccc1[C@H]1OC(c2ccc(OCCCO)cc2)=N[C@@]1(Cc1ccccc1N=[N+]=[N-])C(=O)N1CCOCC1,0.135,-3.35 (inactive),-0.149 (inactive),2.61 (inactive),-0.529 (inactive),1.24,0.222,0.249,0.488,-1.15
CC(C)C(=C=CC[C@H](O)c1cccc(OCCO)c1)C[C@H](O)c1ccccn1,-0.103,-0.667 (inactive),-1.06 (inactive),2.25 (inactive),0.42 (inactive),-0.502,-0.0986,-0.256,0.0951,1.45
[N-]=[N+]=NCc1ccccc1C[C@@]1(C(=O)NCCN2CCOCC2)N=C(c2ccc(OCCCO)cc2)O[C@@H]1c1ccccc1,0.366,-3.38 (inactive),0.505 (inactive),2.72 (inactive),0.847 (inactive),1.11,0.302,0.271,0.57,0.34
COc1cccc(C)c1NC(=O)O[C@H]1[C@H](OC(=O)Nc2ccccc2)[C@@H](OC(=O)Nc2ccccc2)[C@@H](OC)O[C@@H]1CO,0.486,-4.16 (inactive),-1.16 (inactive),1.61 (inactive),-2.37 (inactive),0.163,0.0227,2.57,0.958,0.958
COC(=O)[C@@]1(Cc2ccc(F)cc2)[C@H]2c3cc(C(=O)N4CCCC4)n(Cc4ccc(C(F)(F)F)nc4)c3C[C@H]2CN1C(=O)c1ccccc1,0.406,-2.55 (inactive),0.193 (inactive),0.197 (inactive),-0.388 (inactive),1.99,-0.025,1.45,1.14,-0.388
COCCOC(=O)N1C(=O)[C@@]2(c3cc(C#CCCO)ccc31)[C@H](C(=O)N1CCN(c3ncccn3)CC1)[C@H]1C(=O)O[C@H](c3ccccc3)[C@H](c3ccccc3)N1[C@@H]2c1ccc(OCCO)cc1,0.624,-0.445 (inactive),0.386 (inactive),1.05 (inactive),0.136 (inactive),1.26,0.0528,-0.279,0.458,1.99
COCCCNC(=O)[C@@]1(CCC(=O)OC(C)(C)C)N=C(c2ccc(OCCCO)cc2)O[C@H]1c1ccccc1,0.581,0.0272 (inactive),-0.029 (inactive),-1.29 (inactive),-0.391 (inactive),0.471,0.113,0.725,1.12,-0.119
CCOC(=O)C1=CC[C@@H](c2ccccc2)N(S(=O)(=O)c2ccc(C)cc2)[C@@H]1C#N,0.0432,-2.54 (inactive),-0.232 (inactive),-0.266 (inactive),40.6 (active),0.814,-0.128,0.0512,0.291,-0.0766
O=C1NC(=O)C2C1C=CC(C(O)C(O)CO)N2Nc1ccccn1 (stereo not given),0.146,0.165 (inactive),-0.893 (inactive),0.0603 (inactive),0.0702 (inactive),0.0832,-0.168,0.435,0.344,0.199
COc1ccc([Si](C)(C)[C@@H]2[C@@H](CC(=O)N3CCC[C@H]3CO)O[C@]3(C(=O)N(Cc4cccc(N5C(=O)c6cccc7cccc5c67)c4)c4ccccc43)[C@H]2C)cc1,0.614,-5.86 (inactive),-0.334 (inactive),0.819 (inactive),-1.41 (inactive),0.609,-0.129,0.729,0.499,1.42
CCOC(=O)C[C@H]1[C@H](OC(=O)Cc2ccc3c(c2)OCO3)[C@@H](NC(=O)CC(C)C)c2cc(OCCCO)ccc2N1C(=O)c1ccc2ccccc2n1,0.25,-3.23 (inactive),0.0536 (inactive),7.92 (inactive),0.812 (inactive),0.23,-0.0331,0.384,-0.147,0.458
CC(C)C[C@@H]1NC(=O)[C@@H]2C[C@H](C(=O)NCCCCCCNC(=O)CS)[C@H](c3ccc(O)cc3)N2C1=O,0.841,-1.88 (inactive),-0.00979 (inactive),-0.268 (inactive),-0.439 (inactive),0.813,-0.0933,0.887,1.21,2.21
C=CCNC(=O)[C@@H]1[C@H]2C(=O)O[C@H](c3ccccc3)[C@H](c3ccccc3)N2[C@H](c2ccc(OCCO)cc2)[C@@]12C(=O)Nc1ccc(C#CCNC(N)=O)cc12,0.0977,0.414 (inactive),0.0575 (inactive),0.155 (inactive),0.0297 (inactive),0.987,-0.0195,0.564,0.19,0
O=C1C2C=CC(C(O)C3CC=CCC3)N(Nc3ccc([N+](=O)[O-])cc3)C2C(=O)N1c1ccccc1 (stereo not given),0.632,-0.574 (inactive),-0.917 (inactive),1.23 (inactive),1.13 (inactive),0.941,0.74,0.26,0.483,0.606
CCOC(=O)C[C@H]1[C@H](OC(=O)c2ccc(-c3ccccc3)cc2)[C@@H](NC(=O)C2CCCCC2)c2cc(OCCCO)ccc2N1C(=O)Cc1ccc(OC)cc1,-0.12,-0.137 (inactive),-0.105 (inactive),-0.155 (inactive),-0.185 (inactive),0.226,-0.0259,0.061,0.391,0.106
CC(C)[Si]1(C(C)C)OCc2cc(-c3ccc(-c4ccc(Cl)c(Cl)c4)o3)nc(-c3ccc(Oc4ccccc4)cc3)c21,-0.615,-0.558 (inactive),0.457 (inactive),0.251 (inactive),-0.835 (inactive),-0.767,-0.382,-1.33,-2.07,-0.976
COc1cc(Cc2cc3c(c(-c4ccccc4)n2)[Si](C(C)C)(C(C)C)OC3)cc(OC)c1OC,0.26,-0.324 (inactive),-0.546 (inactive),-0.113 (inactive),-0.437 (inactive),1.89,0.161,-0.226,-0.141,0.143
COc1ccc(NN2C(C(O)c3ccc(F)cc3)C=CC3C(=O)N(C4CCCCC4)C(=O)C32)cc1 (stereo not given),0.0942,-0.591 (inactive),-0.796 (inactive),1.24 (inactive),1.08 (inactive),1.58,0.112,0.638,0.197,0.244
Cc1ccc(S[C@]2(C(=O)NC(C)C)CC(=O)N(Cc3ccccc3)[C@@H]2c2ccc(CO)cc2I)cc1,-0.114,-1.99 (inactive),1.2 (inactive),0.0548 (inactive),0.0831 (inactive),-0.864,-0.128,-0.782,0.0888,-0.421
C=CC[C@H](OC(=O)Nc1ccc(SC)cc1)c1ccc(O)c(F)c1,-0.171,-0.489 (inactive),-0.459 (inactive),0.31 (inactive),5.56 (inactive),-0.588,-0.285,-0.135,-0.151,0.988
C=C1C(=O)C=C2CN(C(=O)c3ccccc3)[C@@](Cc3ccc(F)cc3)(C(=O)OC)[C@@H]12,0.272,-5.23 (inactive),1.1 (inactive),-0.375 (inactive),-2.15 (inactive),1.87,0.49,0.172,0.73,-0.0536
COC(=O)C1=CC(c2ccc(CO)cc2)=CC(C2CC2)N(Cc2cc3c(cc2Br)OCO3)C=C1C(=O)OC (stereo not given),0.92,-3.35 (inactive),0.754 (inactive),-0.904 (inactive),-0.5 (inactive),1.52,0.225,0.312,0.832,1.21
O=C1C[C@@](C(=O)NCC(F)(F)F)(c2ccc([N+](=O)[O-])cc2)[C@@H](c2ccc(CO)cc2I)N1CC12CC3CC(CC(C3)C1)C2,0.437,-5.73 (inactive),-1.44 (inactive),0.558 (inactive),-1.01 (inactive),0.229,0.0167,-0.286,-0.251,1.53
COC(=O)C(CC#Cc1ccc2c(c1)[C@]1(C(=O)N2)[C@H](c2ccccc2OCCO)N2[C@H](c3ccccc3)[C@H](c3ccccc3)OC(=O)[C@H]2[C@@H]1C(=O)N1CCN(c2ncccn2)CC1)C(=O)OC,0.253,-4.92 (inactive),-0.321 (inactive),-0.375 (inactive),2.68 (inactive),1.06,-0.0695,1.03,0.498,1.11
